From PubChem BioAssay AID687014 (The Scripps Research Institute Molecular Screening Center, 2013)
About 6,800 (1.8%) of roughly 370,000 compounds were called active. This is one part of a sample in which actives are shown more often than they occur.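 Rule for the calls: active = activation above a cutoff set at the mean of all screened compounds plus 3 SD (cut at about 10% in these data); inactive = the rest.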

Each compound was assayed on Nuclear hormone receptor DAF-12 (Heterodera glycines), GAL4 fusion (assay: H. glycines DAF-12 receptor agonists, primary screen, cell-based, luminescence, HEK293, GAL4 fusion, UAS-luciferase (AID 687014;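 note: 0% = DMSO wells and 100% = sodium butyrate wells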)). Conditions: HEK293 GAL4-hgDAF12 UAS-luciferase reporter, agonist luminescence; at 6.8 µM; active compounds read high; normalized to butyrate control.

SMILES	activation
O=C(c1ccc(C(F)(F)F)cc1)C1CCCN(C(=O)c2csnn2)C1 (centres undefined)	-0.18% (inactive)
COc1ccc(C(=O)Nc2ccc(F)cc2F)cc1	10.5% (active)
COc1ccc(Nc2cc(=O)n(-c3ccccc3)c3c2c(=O)n(C)c(=O)n3C)cc1	-1.79% (inactive)
COC(=O)C[C@@H]1CC[C@H]2[C@@H](COc3ccc(NS(=O)(=O)CC(F)(F)F)cc3C(=O)N2C)O1	-0.04% (inactive)
O=S1(=O)c2ccc(Br)cc2OC[C@H](Cc2ccccc2)N1Cc1cn(Cc2ccccc2)nn1	-1.13% (inactive)
COC(=O)c1ccc(COC(=O)C2CCN(S(=O)(=O)c3c(Cl)cccc3Cl)CC2)o1	-1.37% (inactive)
CN(C(=O)CSc1nnc(Nc2ccccc2)s1)C1CCS(=O)(=O)C1 (centres undefined)	1.71% (inactive)
COc1ccc(C2=CN(Cc3ccccc3)C(c3ccc(OC)cc3)CC2=O)cc1 (centres undefined)	1.21% (inactive)
Cn1c(=NC(=O)C2CC2)sc2cc(F)cc(F)c21	14% (active)
Cc1ccc(-c2nc3ccccc3[nH]c2=O)cc1	10.9% (active)
O=C(COC(=O)c1cc(=O)[nH]c2ccccc12)NCc1cccc(Cl)c1	0.1% (inactive)
CC(C)(C)C1CCC(=NNC(=O)c2ccc(Br)o2)CC1 (centres undefined)	11.6% (active)
COC(=O)C1=C(C)N(Cc2ccc(F)cc2)C(=S)NC1c1cccc(Cl)c1 (centres undefined)	-2.2% (inactive)
CCCNC(=O)c1cc2c(c(-c3cccc(-c4ccc(C#N)cc4)c3)n1)[C@@H](CCO)N(C(=O)CC)C2	-0.02% (inactive)
CC(=O)Nc1ccc(S(=O)(=O)NC2Cc3ccccc3C2)cc1	-1.12% (inactive)
Cc1ccc(Cc2c(-c3ccc(Cl)cc3)nc3c4ccccc4ccn23)cc1	4.25% (inactive)
COC(=O)[C@]12C[C@H](CC(=O)NCc3ccc(OC)c(OC)c3)C(=O)N(Cc3ccccc3)C1=C[C@H](C(C)C)O[C@@H]2C1CC1	-0.64% (inactive)
Cc1ccc(S(=O)(=O)NCCC(=O)NCc2ccc(Cl)cc2)cc1C	1.13% (inactive)
COc1cccc(N(C(=O)C2COc3ccccc3O2)C(C(=O)NC2CCCCC2)c2ccc(O)cc2)c1 (centres undefined)	0.49% (inactive)
O=C(OCC#CCSc1nnc(-c2ccco2)o1)c1ccc(F)cc1	-3.04% (inactive)
COc1cccc(C(O)c2nc(-c3ccc(C)c(C)c3)cs2)c1 (centres undefined)	-0.02% (inactive)
Cc1c(Cl)cccc1NC(=S)NCC(O)c1ccccc1 (centres undefined)	0.77% (inactive)
CCCCn1c(N)c(N(CC(C)C)C(=O)CSc2ccc([N+](=O)[O-])cc2)c(=O)[nH]c1=O	2.08% (inactive)
CCOC(=O)[C@]12CCCC=C1N(Cc1ccc(OC)cc1)C(=O)[C@@H]2CC(=O)NCc1cccs1	-4.41% (inactive)
